Efa HMGR inh – inhibitors of E. faecalis class II HMGR, primary screen, biochemical, Enterococcus faecalis | HMG-CoA reductase (Enterococcus faecalis, mvaE) | purified E. faecalis HMGR, NADPH absorbance 340 nm kinetic | inhibition, % at 10 µM | 190,000 compounds, 0.41% hits;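 active = inhibition above a set limit, the median over all tested compounds plus 3 SD, cut at about 9.5% in these data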;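 also: enzyme runs in reverse so mevalonate oxidation gives rising NADPH absorbance; 0% = complete reaction with DMSO and 100% = background rate lacking mevalonate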
Calpain2 inh – inhibitors of pig calpain II, primary screen, biochemical, fluorogenic peptide substrate, 1536-well | inhibition, % at 16 µM | 220,000 compounds, 0.37% hits | purified calpain II, 30 min | AID 1236, 2008;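 active = inhibition above about 50%, limit read from the data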
Furin inhibitor – human furin inhibitors, primary screen, biochemical, fluorescence intensity. purified furin, fluorogenic substrate cleavage. P09958. 220,000 compounds, 0.061% hits. AID 463115, 2010. inhibition, % at 20 µM or 30 µM; in the data active = inhibition above about 25%
PGE2 EP2 inh – human EP2 receptor antagonists, primary screen, TR-FRET cAMP, C6 glioma cells. Prostaglandin E2 receptor EP2 subtype (Homo sapiens), P43116. C6 glioma cells expressing human EP2; cells stimulated with saturating PGE2. inhibition, % at 25 µM. 260,000 compounds, 0.52% hits. AID 1422, 2008;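 active = percent inhibition above 40 after rounding to a whole number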;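 also: rat C6 glioma host cells with rolipram phosphodiesterase inhibitor present; the protocol text gives 20 µM as final concentration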
Target sequence (P43116 whole entry, looked up): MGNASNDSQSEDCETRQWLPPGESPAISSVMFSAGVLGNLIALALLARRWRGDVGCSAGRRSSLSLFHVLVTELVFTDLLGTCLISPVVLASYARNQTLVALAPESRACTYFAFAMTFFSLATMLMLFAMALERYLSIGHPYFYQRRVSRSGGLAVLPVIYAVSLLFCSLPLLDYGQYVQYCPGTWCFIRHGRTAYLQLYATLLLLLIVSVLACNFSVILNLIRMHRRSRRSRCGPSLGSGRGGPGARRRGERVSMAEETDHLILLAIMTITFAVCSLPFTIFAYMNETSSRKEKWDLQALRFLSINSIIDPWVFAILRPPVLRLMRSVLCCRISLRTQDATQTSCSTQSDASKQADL
EP2 modulator – EP2 receptor modulators, cAMP readout, primary screen, cell-based, HTRF cAMP, PGE2 stimulation; Prostaglandin E2 receptor EP2 subtype (Homo sapiens), P43116; EP2-expressing cells, cAMP HTRF FRET, PGE2 co-stimulation; induction, % at 25 µM; 260,000 compounds, 0.83% hits;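 active = compounds whose cAMP rise, as percent of the full-agonist control response, exceeds 60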;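 also: rat C6 glioma line stably carrying human EP2 under a CMV promoter; the protocol text gives 20 µM as final concentration; 100% = response of wells given 1 µM PGE2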
EP2 cAMP induct – cAMP induction in EP2, EP4, beta2-AR and parental cells, confirmation, counter-screen for EP2 modulator project, cell-based, five parallel assays, C6 glioma, HEK293; shares compounds with EP2 modulator; calls only at 20 µM (by protocol); 1,300 compounds, 47% hits; cAMP HTRF induction; plus low (about EC15) PGE2 agonist; AID 1080, 2008;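 active = cAMP induction above 50% in the main assay while under 30% in all four parallel counter assays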;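 also: rat C6 glioma cells stably expressing human EP2 receptor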
Numbers without * were called inactive. An excerpt weighted towards active compounds, which were near 1.9% of everything screened.

How did COC(=O)c1c(NC(=O)c2ccccc2N(C)S(=O)(=O)c2ccccc2)sc2c1CCCC2 do in these assays?
Efa HMGR inh: 5; Calpain2 inh: -170; Furin inhibitor: -23; PGE2 EP2 inh: 0; EP2 modulator: 54; EP2 cAMP induct: inactive

What do the screens show for `N#Cc1c(-c2cccs2)nc(SCc2ccc(Cl)cc2)[nH]c1=O`?
Efa HMGR inh: -4; Calpain2 inh: 11; Furin inhibitor: -26; PGE2 EP2 inh: 19; EP2 modulator: 75*; EP2 cAMP induct: inactive

Results for CCCCOC(=O)CSc1nc(N)c(C#N)c(-c2ccc(OCC)cc2)c1C#N ?
Efa HMGR inh: 1; Calpain2 inh: -75; Furin inhibitor: -19; PGE2 EP2 inh: 17; EP2 modulator: 74*; EP2 cAMP induct: inactive

What do the screens show for `Cc1ncccc1-c1cc2cccnc2n1CCC(=O)O`?
PGE2 EP2 inh: 6; EP2 modulator: -12

What do the screens show for `CCNC(=S)N(Cc1cccnc1)Cc1cc2cc(OC)ccc2[nH]c1=O`?
PGE2 EP2 inh: 28; EP2 modulator: -3

How did O=C(O)CCN1C(=O)/C(=C/c2cn(-c3ccccc3)nc2-c2cccs2)SC1=S do in these assays?
Efa HMGR inh: -5; Calpain2 inh: 1; Furin inhibitor: -11; PGE2 EP2 inh: 4; EP2 modulator: 71*; EP2 cAMP induct: active

What do the screens show for `O=C(c1ccc(Cl)cc1)c1oc2ccccc2c1CS(=O)(=O)c1ccccc1`?
Efa HMGR inh: -5; Calpain2 inh: 60*; Furin inhibitor: -11; PGE2 EP2 inh: 3; EP2 modulator: 80*; EP2 cAMP induct: active

Results for CC(C)CCN1CCN(Cc2ccc(Sc3nncn3C)o2)CC1CCO (stereo not drawn) ?
Efa HMGR inh: -1; Calpain2 inh: -6; Furin inhibitor: -29; PGE2 EP2 inh: 13; EP2 modulator: -16

What do the screens show for `Cc1cccc(NC2=NC(=S)N(c3ccc(C(=O)O)cc3)C23CCCCC3)c1`?
Efa HMGR inh: -2; Calpain2 inh: 3; Furin inhibitor: -9; EP2 modulator: 97*; EP2 cAMP induct: active

Results for CCOC(=O)Cn1c(=S)[nH]c2c(oc3ccc(Cl)cc32)c1=O ?
Efa HMGR inh: 2; Calpain2 inh: -2; Furin inhibitor: -14; PGE2 EP2 inh: 16; EP2 modulator: 98*; EP2 cAMP induct: inactive

What do the screens show for `Cc1noc(C)c1CSc1ncnc2sc3c(c12)CCCCC3`?
Efa HMGR inh: -1; Calpain2 inh: 34; Furin inhibitor: -8; PGE2 EP2 inh: 9; EP2 modulator: 56; EP2 cAMP induct: active

What do the screens show for `CC(C)C(OC(=O)c1cc2sccc2n1C)C(=O)NCc1ccc(F)cc1` (stereo not drawn)?
PGE2 EP2 inh: 9; EP2 modulator: 14

Results for O=c1oc2c3c4c(cc2c(C(F)(F)F)c1CCN1CCOCC1)CCCN4CCC3 ?
Efa HMGR inh: -5; Calpain2 inh: -41; Furin inhibitor: -30; PGE2 EP2 inh: 9; EP2 modulator: 73*; EP2 cAMP induct: inactive

Results for COC(=O)c1cc([N+](=O)[O-])c(-n2cncn2)c([N+](=O)[O-])c1 ?
Efa HMGR inh: -8; Calpain2 inh: 2; Furin inhibitor: -18; PGE2 EP2 inh: 77*; EP2 modulator: 25

Results for O=C1CCC(C(=O)OCC(=O)N2N=C3/C(=C/c4ccccc4)CCCC3C2c2ccccc2)N1 (stereo not drawn) ?
Efa HMGR inh: -5; Calpain2 inh: -29; Furin inhibitor: 4; PGE2 EP2 inh: 6; EP2 modulator: 78*; EP2 cAMP induct: active

Results for O=C(O)CCCN1C(=O)/C(=C\c2ccco2)SC1=S ?
Efa HMGR inh: 12*; Calpain2 inh: -24; Furin inhibitor: -19; PGE2 EP2 inh: 8; EP2 modulator: 74*; EP2 cAMP induct: active

How did CCn1c(C)cc2cc(NC(=O)c3ccc(-n4cnnc4)cc3Cl)ccc21 do in these assays?
PGE2 EP2 inh: 3; EP2 modulator: -23

What do the screens show for `CCCn1ncc(C(=O)N[C@@H](C)Cn2nnc3ccccc32)c1C`?
PGE2 EP2 inh: 10; EP2 modulator: -24

What do the screens show for `Cn1c(CO)nc2ccccc21`?
PGE2 EP2 inh: 11; EP2 modulator: -8

What do the screens show for `O=C(NCc1ccccc1)N1CCC(n2nnc3cc(C(F)(F)F)ccc32)CC1`?
PGE2 EP2 inh: 11; EP2 modulator: -22

How did O=C(O)NCc1ccccc1 (tested in a mixture with another compound) do in these assays?
PGE2 EP2 inh: 8; EP2 modulator: 68*; EP2 cAMP induct: active

Results for COc1ccc(OC)c(C2/C(=C(/O)c3ccccc3)C(=O)C(=O)N2CC#N)c1 (stereo not drawn) ?
PGE2 EP2 inh: 6; EP2 modulator: -29

Results for CCOC(=O)C1CCN(c2c(-c3ccccc3)c3cc(Cl)ccc3[nH]c2=O)CC1 ?
Efa HMGR inh: -6; Calpain2 inh: -44; Furin inhibitor: -11; PGE2 EP2 inh: 16; EP2 modulator: 80*; EP2 cAMP induct: inactive

What do the screens show for `COc1ccc(C2NC(=O)NC(O)(C(F)(F)F)C2C(=O)c2ccccc2)cc1OC` (stereo not drawn)?
Efa HMGR inh: -2; Calpain2 inh: 12; Furin inhibitor: -18; PGE2 EP2 inh: 6; EP2 modulator: 8

Results for Nc1c(C(=O)NCc2ccccc2)c2nc3ccccc3nc2n1CCCN1CCOCC1 ?
Efa HMGR inh: 0; Calpain2 inh: -497; Furin inhibitor: -19; PGE2 EP2 inh: 4; EP2 modulator: 77*; EP2 cAMP induct: inactive

Results for O=C(NC(NC(=S)Nc1ccccc1C(=O)O)C(Cl)(Cl)Cl)c1ccccc1 (stereo not drawn) ?
Efa HMGR inh: 17*; Calpain2 inh: -341; Furin inhibitor: -23; PGE2 EP2 inh: 2; EP2 modulator: -21

What do the screens show for `CC(C)(C)C1(O)CC(C(F)(F)F)=NN1C(=O)c1ccc(Cl)cc1` (stereo not drawn)?
PGE2 EP2 inh: 7; EP2 modulator: 10

What do the screens show for `COc1ccc(Cl)cc1-n1c(C)ccc1C`?
Efa HMGR inh: -1; Calpain2 inh: -14; Furin inhibitor: -13; PGE2 EP2 inh: 16; EP2 modulator: 69*; EP2 cAMP induct: inactive

How did O=C1c2ccccc2C(=O)N1Nc1ccccc1 do in these assays?
Efa HMGR inh: -5; Calpain2 inh: 2; Furin inhibitor: -14; EP2 modulator: 15

What do the screens show for `CCC(CO)NCc1ccc(Br)cc1` (stereo not drawn)?
Efa HMGR inh: -6; Calpain2 inh: 3; Furin inhibitor: -25; PGE2 EP2 inh: 10; EP2 modulator: 0

How did Brc1ccc(-c2ccc(/C=N/Nc3nc(N4CCOCC4)nc(N4CCOCC4)n3)o2)cc1 do in these assays?
Efa HMGR inh: 3; Calpain2 inh: -88; Furin inhibitor: -7; PGE2 EP2 inh: 5; EP2 modulator: 67*; EP2 cAMP induct: active
